# Test results as given in article PMC13494018.
# Values without a mark were called inactive. The rule behind the calls is not given here.
# B1: design_607_777643b9-bd23-49d1-80ae-2b1434974efa_37_dldesign_0_cycle1_af2pred (protein)
# chain: SSNKETADAIRDAVKAAQEVGKLAKEKLSPEEAKAVADELNKAIFDLVDTAASEGVDGAKAAAADVKAKVEKLKKEIAAKAAAA
# B2: design_607_777643b9-bd23-49d1-80ae-2b1434974efa_1231_dldesign_0_cycle1_af2pred (protein)
# chain: AEEEKKKKEEEKKRTAENKALAYEEAARHAMEQGEKGSPEQRPAAVERAREFAKRAIEADPKKGAELLKEVEAFAAKWEEEA
# B3: design_607_777643b9-bd23-49d1-80ae-2b1434974efa_981_dldesign_0_cycle1_af2pred (protein)
# chain: MAEEAKKKLEQAAKLMAIAYETLAAGERGLATPEELKEAAKKAEEAAKLAKEVGKVTPEKEYYEKAAKRAEKVAKRLKELAKKIEE
# B4: design_607_777643b9-bd23-49d1-80ae-2b1434974efa_649_dldesign_0_cycle1_af2pred (protein)
# chain: DAAKAAAKAFAAGAIKLAEKLAKEYPEIAATMKEAIAAAKEAAKLADTDAAAGKAAASAANFTVLEAYAEAKA
# B5: design_607_777643b9-bd23-49d1-80ae-2b1434974efa_1186_dldesign_0_cycle1_af2pred (protein)
# chain: KEAEIKAEAQALIDAVRAAAAAAVALAADPAAARALLTAAIGKVLEGSKEAASLALPEAVAIAREAGAAAEAAHAAAA
# B6: design_607_777643b9-bd23-49d1-80ae-2b1434974efa_1068_dldesign_0_cycle1_af2pred (protein)
# chain: MKKKASELMHEAYELAALAEAYPENAEEYYKKAKEYGEEAVKEAEKYDPEYGKKAKERAEKVTKRAKEAVEKYKKEK
# B7: design_607_777643b9-bd23-49d1-80ae-2b1434974efa_351_dldesign_0_cycle1_af2pred (protein)
# chain: SEEEAKKLAEEAAKKAREAAEEAEKLAKEAEKIGNKKIANKLYAYAERLKNVAESVELHAGDKEYAEKGLEVTEKLRKKAKELYKEAK
# B8: design_607_777643b9-bd23-49d1-80ae-2b1434974efa_321_dldesign_0_cycle1_af2pred (protein)
# chain: SKIYEEKKKEIEEAAEKAKELAKKDPEKGRKYLKEKNKKFKEFVEKLKADPKTKADAEKILKEASKKSAEVYEVIAEEEQKKRRE
# B9: design_607_777643b9-bd23-49d1-80ae-2b1434974efa_280_dldesign_0_cycle1_af2pred (protein)
# chain: GAEKEKAEKIAKEKLAEGKKLAEEAKKGTPEEAKKKRKEFLEELKKLAKEGTPYLAKLLAKVAAEVSEAFAEAYAEALRK
# B10: design_607_777643b9-bd23-49d1-80ae-2b1434974efa_640_dldesign_0_cycle1_af2pred (protein)
# chain: AETEKKIKELEKKAHDAYQKAAEYYHDKNLKEAGDLYRKAAKLYAEAAKALAKGEEAPKAEEYEAKAKAYEEEAQKLKA
# B11: design_607_777643b9-bd23-49d1-80ae-2b1434974efa_139_dldesign_0_cycle1_af2pred (protein)
# chain: NEEQKKLAEEAIEEIKRLQEKAFDAVGAGDIEEAKKYLEEMEKVAKETAAKVPPEYAKKVLEALEKAKKAVESAIKAAEENEK
# B12: design_607_777643b9-bd23-49d1-80ae-2b1434974efa_278_dldesign_0_cycle1_af2pred (protein)
# chain: SSLTLEASKKSGEAYFLLNEAEFLAKKKGDEETAKKAEEARKKLKEKLDAAKTGAEKLAAALEGLKEAEKIYKEALE
# B13: design_607_777643b9-bd23-49d1-80ae-2b1434974efa_529_dldesign_0_cycle1_af2pred (protein)
# chain: NLGEKASKATKVLVDAAKEIAKKAGEEAKAKAAAALVTLFSLFEDPEKAAKEAKALVPEKAKPIVEKAAKEADKLLN
# B14: design_607_777643b9-bd23-49d1-80ae-2b1434974efa_21_dldesign_0_cycle1_af2pred (protein)
# chain: MEVEKLRKKAVEEAKKGGLGTPEEAREKRKKAEELLKEMKKAGATEEEVAKAATEAAEAYVEAKNEKYLKE
# B15: design_607_777643b9-bd23-49d1-80ae-2b1434974efa_1207_dldesign_0_cycle1_af2pred (protein)
# chain: AVAEAAQYAQEARQYAAEAEYLGKKYGKKNKEIKKYAEKAKEAAKKAREAAKKGDLEAAKEYAKKAKELAEKAEELAKKEEE
# B16: design_607_777643b9-bd23-49d1-80ae-2b1434974efa_648_dldesign_0_cycle1_af2pred (protein)
# chain: SEEERRRREEAYRELSEALREARELGKRLKEAGADPEVIKRLSELLAEISETLAELRAGLANEEEIERAKEAAREALELAREELERL
# B17: design_607_777643b9-bd23-49d1-80ae-2b1434974efa_665_dldesign_0_cycle1_af2pred (protein)
# chain: MKETEEEIKKIEEEAKELAEKGKEKSVEEFKKEMVKFIFSLADEGAHPEAISSAARIAKESYEKLKKKEEEEKK
# B18: design_607_777643b9-bd23-49d1-80ae-2b1434974efa_1238_dldesign_0_cycle1_af2pred (protein)
# chain: SLKEALLEEAKEAIKAAKAGDASKVAAETLEMRSAAEALAKDDEEAKKFAEKTRKALELLRKDPEKGLKYAEEVAKEIIKAIE
# B19: design_607_777643b9-bd23-49d1-80ae-2b1434974efa_839_dldesign_0_cycle1_af2pred (protein)
# chain: AAAAAKAQADAILADAKAKAAEALKKDPKTGAEEAAKIYRAAAAKLRALGAEVADDPEAVAYLSKVAAELYELAAEYASKAARL
# Molecular target: VTCN1, Q7Z7D3
# Sequence (Q7Z7D3 whole entry): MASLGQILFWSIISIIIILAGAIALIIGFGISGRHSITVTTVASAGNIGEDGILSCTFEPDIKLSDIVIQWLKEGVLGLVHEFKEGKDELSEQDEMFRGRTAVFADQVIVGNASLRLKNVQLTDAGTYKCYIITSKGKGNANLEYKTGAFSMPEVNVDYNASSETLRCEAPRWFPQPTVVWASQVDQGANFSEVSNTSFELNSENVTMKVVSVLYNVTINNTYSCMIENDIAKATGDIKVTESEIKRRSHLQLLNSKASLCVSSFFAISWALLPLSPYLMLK
row,Binder,binding in a display sort
1,B1,not found
2,B2,not found
3,B3,not found
4,B4,not found
5,B5,not found
6,B6,not found
7,B7,not found
8,B8,not found
9,B9,not found
10,B10,not found
11,B11,not found
12,B12,not found
13,B13,not found
14,B14,not found
15,B15,not found
16,B16,not found
17,B17,not found
18,B18,not found
19,B19,not found
